# Assay outcomes: PubChem, The Scripps Research Institute Molecular Screening Center
# HTR5A inv ctr: HTR5A inverse agonism, opioid heterodimer counter-screen. P47898. HTR5A cell line, luminescence. inhibition, % at 9.3 µM. hit rate 0.083% among 340,000. AID 504634; in the data active means inhibition mostly above about 23%, no sharp cut-off; inactive means mostly below about 18%
# HTR2A ag: mouse HTR2A agonism via beta-arrestin recruitment. CHO-K1 mHTR2A beta-arrestin complementation, luminescence; percent of 30 µM serotonin response. activation, % at 7.6 µM. hit rate 0.66% among 360,000. AID 624169;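 active means activation above a run cutoff, the mean activation of all tested compounds plus 3 SD, cut at about 14% in these data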
# Target sequence (P35363 whole entry, looked up): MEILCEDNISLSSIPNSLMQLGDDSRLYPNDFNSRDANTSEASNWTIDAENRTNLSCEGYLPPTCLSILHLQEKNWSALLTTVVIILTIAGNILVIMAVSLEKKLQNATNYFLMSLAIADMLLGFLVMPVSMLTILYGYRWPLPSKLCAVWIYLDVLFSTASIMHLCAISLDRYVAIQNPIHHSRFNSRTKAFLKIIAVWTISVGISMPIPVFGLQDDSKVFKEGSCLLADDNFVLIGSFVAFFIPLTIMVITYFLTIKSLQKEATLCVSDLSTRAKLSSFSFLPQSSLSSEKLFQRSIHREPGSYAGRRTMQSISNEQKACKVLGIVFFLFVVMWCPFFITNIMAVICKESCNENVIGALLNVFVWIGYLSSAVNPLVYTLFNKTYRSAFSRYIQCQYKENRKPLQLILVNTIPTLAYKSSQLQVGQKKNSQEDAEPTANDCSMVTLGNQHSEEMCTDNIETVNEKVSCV
# MOR-DOR inv ag: mu-delta opioid heterodimer inverse agonism | P35372+P41143 | cell-based MOR-DOR heterodimer luminescence | inhibition, % at 9.3 µM | hit rate 0.21% among 340,000 | AID 504357; in the data active means inhibition above about 22%, passing the limit was not always enough
# OPRM1-OPRD1 ag: agonists of human mu-delta opioid receptor heterodimerization; cells, OPRM1-OPRD1 heterodimerization, luminescence; P35372+P41143; hit rate 0.3% among 340,000; AID 504326; activation, % at 9.3 µM; in the data active means activation above about 18%
# HTR5A ag ctr: activates human HTR5A in OPRM1-OPRD1 agonist counter-screen. HTR5A agonist assay, luminescence, cell-based. activation, % at 9.3 µM. hit rate 0.61% among 340,000. AID 504692; in the data active means activation mostly above about 9.5%, no sharp cut-off; inactive means mostly below about 7.6%
# Hits are given with their value; . = inactive; / = no result shown. Rows were chosen to be rich in hits. Some 1.6% of all compounds tested hit in one or more screens of this group.
SMILES,HTR5A inv ctr,HTR2A ag,MOR-DOR inv ag,OPRM1-OPRD1 ag,HTR5A ag ctr
COc1ccccc1-c1cnc(C(O)c2ccc(Cl)c(Cl)c2)[nH]1 (stereo not drawn),/,.,/,/,/
COc1ccc(N2CCN(Cc3nc(N)nc(Nc4ccccc4OC)n3)CC2)cc1,.,.,.,.,.
c1ccc(CNc2nc(NCc3ccccc3)c3ccccc3n2)cc1,.,.,.,40,19
CCn1c(SCC(=O)Nc2ccc3c(c2)oc2ccccc23)nnc1-c1ccc(N)cc1,.,.,.,.,10.6
CN(CC(=O)Nc1ccccc1Cl)C(=O)COC(=O)C1=COCCO1,.,.,.,.,.
O=C(CNc1ccccc1)N/N=C/c1c[nH]c2ccccc12,.,.,.,.,13
O=C(CN(C(=O)c1ccco1)c1cccc(F)c1)NCc1ccc(F)cc1,.,.,.,.,11
C=C(C)c1cccc(C(C)(C)NC(=O)NCc2ccncc2)c1,.,.,.,.,.
COc1ccc(C(=O)NCCc2c[nH]c3ccc(OC)cc23)cc1,.,.,.,.,.
O=C(NCc1ccccc1)c1ccc(N2CCC3(CC2)CC(c2ccc(Cl)cc2)=NO3)c([N+](=O)[O-])c1,.,.,.,.,.
CCN(CC)c1ccc(N=C2C(=O)Nc3ccccc32)cc1,.,.,.,.,.
Cc1c(NC(=O)/C(C#N)=C/c2ccc(-c3ccc(Cl)c(Cl)c3)o2)c(=O)n(-c2ccccc2)n1C,.,.,.,.,.
O=C(N[C@@H]1CCC(=O)N(CC[C@H](Sc2ccccc2)c2ccccc2)CC1)OCc1ccccc1,.,.,.,.,.
CCN(CC)CCOC(=O)C1(c2ccccc2)CCOCC1,.,.,.,.,11
Oc1c(N=NC(=S)Nc2ccccc2F)c2ccccc2n1Cc1ccccc1F,.,.,.,.,.
COc1cc(N2CCC(O)CC2)ccc1Nc1nnc(Cl)c(Nc2ccccc2S(C)(=O)=O)n1,26,.,.,.,.
Fc1ccc(-[n+]2nc(Nc3ccccc3)sc2-c2c3ccccc3cc3ccccc23)cc1,.,.,.,.,16.9
CC[n+]1ccc(/C=C/c2ccc(N(C)C)cc2)c2ccccc21,34.4,.,.,.,.
O=C(Nc1c(-c2ccccc2)[nH][nH]c1=O)c1ccc(Br)cc1,/,.,/,/,/
CC(=O)Nc1ccc(S(=O)(=O)NN=Cc2ccc(Cl)c(Cl)c2)cc1,.,.,.,.,12
O=C1c2ccccc2N(Cc2ccc(Cl)cc2)C2=NCCN12,.,.,.,.,11
CCOc1ccc(NC(=O)NCCN2CCN(c3cccc(C)c3C)CC2)cc1,.,.,.,.,11
Cn1c(C(=O)NCc2ccccn2)cc2c(=O)n(C)c3ccccc3c21,.,.,.,.,13
CCOCCn1c(SCc2ccc(C)cc2)nc2c1c(=O)[nH]c(=O)n2C,.,.,.,.,12.9
O=[N+]([O-])c1ccc(S(=O)(=O)NN=Cc2ccc(Cl)c(Cl)c2)cc1,.,.,.,.,13
SMILES,HTR5A inv ctr,HTR2A ag,MOR-DOR inv ag,OPRM1-OPRD1 ag,HTR5A ag ctr
O=C(NC1CC1)c1ccc2nc([C@H]3C[C@H](O)[C@@H](CO)O3)[nH]c2c1,/,.,/,/,/
CCCCCCCC(=O)NNC(=O)c1ccc(F)cc1,.,.,.,.,.
O=C1Nc2ccccc2C1=Nc1ccc(Cl)cc1,.,.,64,.,.
COc1ccc(S(=O)(=O)N2CCOCC2)cc1NC(=O)CSc1ncccn1,.,.,.,.,11
CC(C)Cc1nnc(NC(=O)CSc2ncn[nH]2)s1,.,.,.,.,12.8
CCn1c(N2CCN(S(=O)(=O)c3ccccc3C(F)(F)F)CC2)nc2ccccc21,.,.,.,.,13
O=C(CCc1ccccc1)NC(c1cccs1)c1cc(Cl)c2cccnc2c1O (stereo not drawn),.,.,.,.,13
COc1ccc(N(CC(=O)NC2CCCC2)C(=O)c2ccc(N3CCCCC3)nc2)cc1,.,.,.,.,.
Cc1ccc(C)c(Cn2cnc3c(nnn3-c3ccc(F)cc3)c2=O)c1,.,.,.,.,10
CCOc1ccc(NC(=O)N2CCN(S(C)(=O)=O)CC2)cc1,.,.,.,.,.
O=C(CCl)N(C/C=C/c1ccccc1)c1ccc2c(c1)OCCO2,.,.,.,38,71
O=c1oc(-c2cccs2)nc2ccccc12,.,.,.,.,14
CCNC(=O)C1CC(=O)N(Cc2ccc3c(c2)OCO3)C(=Nc2ccc(OCC)cc2)S1 (stereo not drawn),.,.,.,.,9.0
COc1ccc(OC)c(/C=N/NC(=O)CSc2cc(C)nc3c(OC)cccc23)c1,/,.,/,/,/
CN(C)c1ccc(NC(=S)Nc2ccc3c(c2)c(=O)n(C)n3-c2ccc(C(C)(C)C)cc2)cc1,/,.,/,/,/
O=C(O/N=C1/CCSc2ccccc21)c1ccc(F)cc1,.,.,.,.,10
COc1ccc(C2C(O)C(c3c[nH]c4ccccc34)=NN2C(=O)CCl)cc1 (stereo not drawn),.,.,.,60,56
Cc1cc(=O)[nH]c(SCC(=O)Nc2nnc(CC(C)C)s2)n1,.,.,.,.,.
COc1ccc(CN(C(=O)c2oc3ccc(F)cc3c2C)C2CCS(=O)(=O)C2)cc1 (stereo not drawn),.,.,.,.,.
CC1=C/C(=N\OS(=O)(=O)c2ccccc2)C(C(C)C)=CC1=O,.,.,.,186,20
COc1cc(C)ccc1Oc1ccc([N+](=O)[O-])cc1,.,.,.,.,.
O=C(NCc1cccnc1)c1cc(C2CCCCN2S(=O)(=O)c2cccs2)on1 (stereo not drawn),/,.,/,/,/
CCOc1cc(-c2c(C)c(CC)nc(N)c2C#N)ccc1O,.,.,.,.,.
COc1ccc2c(c1)[nH]c1c(Cl)ncnc12,.,.,.,.,12
Cc1cc(NC(=O)CSc2nccn2C)n(-c2ccccc2)n1,.,.,.,.,14
Cc1[nH]n2c(=O)c3c(nc2c1-c1ccc(Cl)cc1)CCC3,.,.,.,.,19.8
CC(C)(C)c1ccc(OCc2ccc(C(=O)N/N=C/c3ccc(O)c(O)c3)cc2)cc1,.,.,.,.,8.8
Cc1cccc(NC(=O)c2cc(C)nc3ccccc23)c1,.,.,.,.,14
